# Target: CRYGS
# Experiment: pooled miR-30 sensor sort-seq; sequence = guide strand
# Conditions: shRNA
# Further: reference of the scale not given here.
row,Sequence,sensor-assay potency score (higher = more potent)
1,TACAGGAGTGGATCTCTCGCAT,-0.237
2,TTCATAGAAAGTAATCTTGGTT,-0.0295
3,TGATGGAAGGGCAATCTTCGGT,-1.06
4,TTACAGGAGTGGATCTCTCGCA,0.0996
5,TTAATGGAGTTGCAGCGACTTA,-1.8
6,TATACTGGCCTCCACTAGGCAG,-0.983
7,TATGTGTGGAAATCTGCACAGT,-0.978
8,TTTGTCTTCATAGAAAGTAATC,-1.62
9,AAAGATCTGAATCTTATACTGG,0.0834
10,TCGCATGTGAAATTGCTCCATG,-0.662
11,AAGATCTGAATCTTATACTGGC,0.642
12,TCGCAATCACAGTCATAGCGAC,-1.06
13,TGAAATTGCTCCATGATGGAAG,-0.169
14,TTTCTCAAAGATCTGAATCTTA,0.174
15,TTTTTGTCTTCATAGAAAGTAA,-0.778
16,TTCGGTGGTTTCATACATCTGA,0.37

# Target: CSE1L
# Experiment: as above
# Conditions: shRNA
row,Sequence,sensor-assay potency score (higher = more potent)
1,TCATCTTCAACAATTCTCCAGT,-0.0113
2,TTGGGTTCTTACTAACAGCTAA,-0.417
3,TTTTAAATAATGAATGTGCTGT,0.306
4,TTGACTTAAATTCATGACGGTA,-0.629
5,TACATTTCCAGATACCTTCTGA,-0.0308
6,TATATTGGTCAACTGATTCAGG,-0.381
7,TAAGTATGAACAACAATACTTT,-0.402
8,TAATATATTTGATACCGTCAGC,-0.712
9,TTCATCTTCAACAATTCTCCAG,-0.255
10,TTAGCTTTGCAAGTTATTCTTA,0.362
11,AAAACTTGCATAATCCTCGTAC,0.387
12,TAACAGCTAATAGCTTCTGTGT,-1.13
13,TTGACCTACAGGATCATGCTCT,0.379
14,TTGAATTGCATTACTTACCAAC,-0.851
15,TTGTGTAATTCCATGCTTCTGT,-0.12
16,TAGCAGAATCTCAACAAACGGT,-0.43
17,TTAATCAAGAGAGGAATCGAGA,-0.818
18,TATTGCTTCAAACATGTAGTGA,-0.339
19,TTCTGTGGAAAATCTTCTCTGC,0.43
20,TAGAAGATAAAAACCTTGGTGG,0.264
21,TTATGGATAAACATATTGCTTC,-0.779
22,TAAGATTTCAGTAAACACCAAA,-0.574

# Source: the OligoGym collection
